Screens from PubChem BioAssay.
In the library only some 2.5% were active in any assay of this set; here they are far more common.
EWS-Fli block: inhibitors of EWS/Fli oncoprotein transcriptional activity. hit rate 0.67% among 350,000. inhibition, % at 12.6 µM. A673 NR0B1-luciferase reporter, viability-normalised;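 active = mean inhibition of at least 50% after viability correction, with every replicate also passing that limit; inconclusive = mean reaches 50% but only one of two replicates passes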;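 note: firefly luciferase signal divided by Alamar Blue viability fluorescence both relative to DMSO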
TWEAK-Fn14 inh: inhibitors of TWEAK-Fn14 interaction signaling. TWEAK-stimulated Fn14 reporter cells, luciferase luminescence, 8 h. inhibition, % at 10 µM. hit rate 2% among 360,000. AID 1159606; in the data active = inhibition above about 50%
LGR2 inh: Drosophila LGR2 receptor signaling inhibition; inhibition, % at 9.99 µM; AID 720647; HEK293 LGR2, CRE-luciferase, bursicon-stimulated, 4 h; hit rate 0.35% among 380,000;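 active = drop in luminescence signal, shown as inhibition above about 50% in the replicate tests, limit read from the data, passing the limit was not always enough; inconclusive = probably only some replicates passing the limit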;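 note: agonist challenge used bursicon conditioned medium at about half maximal strength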
EBV LMP1 NFkB: Epstein-Barr LMP1 NF-kappaB reporter inhibition | inhibition, % at 12.5 µM | hit rate 0.69% among 350,000 | LMP1-induced NF-kappaB luciferase reporter cells, luminescence; in the data active = inhibition above about 41%; inconclusive = no clear call, values can overlap the other calls;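 note: 0% = neutral control wells and 100% = reference inhibitor control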
TROY signal inh: TROY signaling inhibition; AID 1347056; Q293 LMP1-TROYcd NF-kB luciferase reporter, 4 h; inhibition, % at 10 µM; hit rate 0.98% among 360,000;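 active = compounds whose plate-normalised and pattern-corrected inhibition of the luciferase reporter signal at the single screening dose is 50% or more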
The depositor's hits bear a star; ? = inconclusive; . = no result given.

SMILES	EWS-Fli block	TWEAK-Fn14 inh	LGR2 inh	EBV LMP1 NFkB	TROY signal inh
CNC[C@H]1OCCCC[C@@H](C)Oc2ccc(NS(=O)(=O)c3ccccc3)cc2C(=O)N([C@@H](C)CO)C[C@H]1C	1	.	-13	.	.
O=C(O)C[C@H]1C=C[C@@H](NC(=O)c2ccncc2)[C@H](CO)O1	1	.	-4	.	.
C/C=C/c1cnc2c(c1)C(=O)N([C@@H](C)CO)C[C@H](C)[C@@H](CN(C)S(=O)(=O)c1ccc(OC)cc1)O2	-4	.	4	.	.
COc1ccc(NC(=S)NC(=O)/C=C/c2cccs2)cc1	-8	14	23	-2	-27
O=C(Nc1ccc(C(F)(F)F)cc1)N[C@@H]1CC[C@H](CCn2cc(C3(O)CCCC3)nn2)O[C@@H]1CO	11	.	-15	.	.
C[C@@H]1CN([C@H](C)CO)C(=O)c2cccc(NS(C)(=O)=O)c2O[C@H]1CN(C)S(=O)(=O)c1cccs1	0	.	-5	.	.
CCn1c2ccccc2c2cc(/C=N/n3c(-c4cc(C)[nH]n4)n[nH]c3=S)ccc21	19	-2	28	87*	37
O=c1cccc2c1c1cc[nH]c3ccc(=O)n2c31	28	54*	15	16	41
CC1(c2nnnn2-c2ccc3c(c2)OCCO3)CCC(=O)N1CCc1ccccc1F (configuration not stated)	4	68*	13	.	37
C[C@@H]1CCCCO[C@H](CN(C)S(=O)(=O)c2cccs2)[C@@H](C)CN([C@H](C)CO)C(=O)c2cc(NS(C)(=O)=O)ccc2O1	-6	.	0	.	.
CCN(CC)c1ccc(C(=O)OCC(=O)Nc2ccccc2-c2ccccc2)cc1	12	72*	7	16	39
O=S(=O)(O)c1ccc(O)c2cc(Nc3ccccc3)ccc12	-2	79*	.	15	-3
CC(C)(C)C(=O)N1CCN(c2ccnc3cc(Cl)ccc23)CC1	-10	10	0	8	13
CCOC(=O)c1ccc2ncc(C(=O)OCC)c(NCCN3CCOCC3)c2c1	18	-26	1	-7	-4
c1csc(-c2nc(CN3CCSCC3)cs2)c1	24	60*	?	30	15
COc1cc(/C=C/c2noc(-c3ccccc3O)n2)cc(OC)c1OC	.	-59	-66	8	-33
C[C@H]1CN([C@@H](C)CO)C(=O)Cc2cc(NS(=O)(=O)c3cccs3)ccc2O[C@@H]1CN(C)S(=O)(=O)c1ccc(Cl)cc1	0	.	-1	.	.
C[C@@H]1CN([C@@H](C)CO)C(=O)c2cc(NC(=O)Cc3ccccc3)ccc2O[C@@H]1CN(C)Cc1ccc(Cl)c(Cl)c1	1	.	2	.	.
Cc1ccc2c(=O)[nH]c(Nc3nc(C)cc(-c4ccccc4)n3)nc2c1	14	1	-15	-4	7
Cc1ccc(C(=O)Nc2cc3ccccc3oc2=O)cc1	79*	102*	99*	79*	88*
CCCn1nc(C(=O)Nc2ccc3nc(N4CCOCC4)sc3c2)ccc1=O	38	25	9	18	53*
CCC(=O)c1ccc(OCC(=O)Nc2cccc(S(=O)(=O)N3CCCCCC3)c2)cc1	2	54*	10	17	31
N#C[C@@H]1[C@H](c2ccccc2-c2ccccc2)[C@H](CO)N1C(=O)NC1CCCC1	-3	.	7	.	.
O=C(C1CCCCC1)N1CC2(C1)[C@@H](c1ccccc1)[C@@H](CO)N2Cc1ccc(Cl)cc1	6	.	-4	.	.
COc1ccccc1C(=O)N(CCC1CCCN1C)c1nc2ccccc2s1 (configuration not stated)	61*	101*	98*	2	89*
